# PubChem BioAssay (NCI)
# About 79,000 compounds went through this panel and 15% of them were active in at least one assay; those are over-represented in the sample as a whole. A number with no mark means an inactive call. Active and inactive are the calls of the source. No stated cut-off is given here; in the data, active means growth inhibition above about 70%; inactive means the rest.
# Assay: NCI Yeast Anticancer Drug Screen. Data for the bub3 strain (AID 167)
# Conditions: S. cerevisiae bub3 mutant strain, at 50.0 µM (retest, dose inferred, filed as 5.0), hits give high values
# How it was run: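 Compounds were applied to a genetically altered yeast strain carrying a cell-cycle control defect. Growth inhibition was scored against vehicle-treated controls.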
row,SMILES,growth inhibition
1,Cc1ccc(-n2c(CSc3ccc(Cl)cc3)nnc2SCc2nc3ccccc3[nH]2)cc1,-3%
2,CC(=O)Nc1cccc(C(=O)O)c1,7%
3,COc1ccc2c(c1)CCCN2CCCCCCCCCN1CCCCC1,76% (active)
4,CN(C)C(=O)/N=c1\ss/c(=N\C(=S)N(C)C)n1-c1ccccc1,50%
5,Clc1ccc(-c2nnc(-c3ccccn3)o2)c(Cl)c1,94% (active)
6,CC(O)CC(O)CC1CCCO1 (stereo not drawn),19%
7,CC[C@]1(O)C[C@H]2[C@@H]3CCc4cc(OC)ccc4[C@H]3CC[C@]2(C)[C@H]1O,97% (active)
8,CCCCCCCCCCCCCCCCCCOS(=O)(=O)O (tested in a mixture with another compound),77% (active)
9,C/C(=N\NC(=S)N1CCCC1)c1nc2ncccc2[nH]1,98% (active)
10,CC(C)(C)C1=NN=C2c3ccccc3C(=O)C21 (stereo not drawn),87% (active)
11,O=C(O)c1ccc(N=CC2CO2)cc1 (stereo not drawn),98% (active)
12,CCC1(C)C(C#N)(C#N)C1(C#N)C#N,95% (active)
13,COc1ccc(N(C)Sc2ccccc2)cc1,90% (active)
14,C/C(CCn1[nH]c(=O)ccc1=O)=N\NS(=O)(=O)c1ccc(C)cc1,6%
15,CCC[n+]1ccc(/C=N\NC(N)=S)c2ccccc21,42%
16,O=S1CCS(=O)C1c1ccccc1 (stereo not drawn),38%
17,NC(=O)c1c(Cl)nc2n1CCS2,-5%
18,CC(C)S(=O)(=O)ON1C(=O)c2ccc(N(C)C)cc2C1=O,48%
19,C=Cc1cc(=O)oc2cc(OC)ccc12,98% (active)
20,O=[N+]([O-])c1cc(Cl)cc2c1nc(NCCO)c1ccccc12,85% (active)

row,SMILES,growth inhibition
1,c1ccc2nc3ccccc3nc2c1,45%
2,Cc1cc(O)ccc1SC#N,57%
3,CC1=C(C(=O)NCc2ccccc2)C(c2ccccc2O)C(C(=O)NCc2ccccc2)=C(C)N1,7%
4,Cc1occc1C(=S)Nc1ccc(Cl)c(COC(C)(C)C)c1,90% (active)
5,CCN(CC)CCOc1c(I)cc(I)cc1I,98% (active)
6,CCc1c(C(=O)OC)c(C(=O)OC)c(-c2ccccc2)n1CCn1c(CC)c(C(=O)OC)c(C(=O)OC)c1-c1ccccc1,83% (active)
7,O=C1/C(=C/c2ccc(Cl)cc2)CSC/C1=C\c1ccc(Cl)cc1,62%
8,COc1ccc(C2COc3cc(O)c(O)cc3C2)cc1OC (stereo not drawn),60%
9,O=C1c2ccccc2C(=O)c2c1cc(O)c(O)c2O,91% (active)
10,COc1cc[c]([Sn]([O][Sn]([Cl])([c]2ccc(OC)cc2)[c]2ccc(OC)cc2)[c]2ccc(OC)cc2)cc1,96% (active)
11,O=C(N/C(=C\c1ccc(/C=C(\NC(=O)c2ccccc2)c2nc3ccccc3s2)cc1)c1nc2ccccc2s1)c1ccccc1,60%
12,Cn1c(=O)cc[nH]c1=O,-5%
13,CCOC(=O)C1=C(c2ccccc2)SC(c2ccccc2)N(C(C)C)C1=O (stereo not drawn),68%
14,S=C1NC2=C(CSC/C2=C\c2cccc(Br)c2)C(c2cccc(Br)c2)N1 (stereo not drawn),98% (active)
15,c1ccc2[nH]c(CN(CCN(Cc3nc4ccccc4[nH]3)Cc3nc4ccccc4[nH]3)Cc3nc4ccccc4[nH]3)nc2c1,95% (active)
16,O=[N+]([O-])c1ccc(NC(=S)N/N=C(\c2ccccc2)c2ccccn2)cc1,82% (active)
17,O=C(NCCl)Nc1ccccc1,79% (active)
18,O=Cc1[nH]c(=S)[nH]c(=O)c1CCCc1ccccc1,95% (active)
19,CCCC/C=C(/CCCCOCOCCOC)[Si](C)(C)C,-9%

# Same assay, conditions: S. cerevisiae bub3 mutant strain, at 50.0 µM, hits give high values
row,SMILES,growth inhibition
1,Cc1ccc(-n2c(CSc3ccc(Cl)cc3)nnc2SCc2nc3ccccc3[nH]2)cc1,3.9%
2,CC(=O)Nc1cccc(C(=O)O)c1,8.6%
3,COc1ccc2c(c1)CCCN2CCCCCCCCCN1CCCCC1,79.6% (active)
4,CN(C)C(=O)/N=c1\ss/c(=N\C(=S)N(C)C)n1-c1ccccc1,68.5%
5,Clc1ccc(-c2nnc(-c3ccccn3)o2)c(Cl)c1,70.1% (active)
6,CC(O)CC(O)CC1CCCO1 (stereo not drawn),82.7% (active)
7,CC[C@]1(O)C[C@H]2[C@@H]3CCc4cc(OC)ccc4[C@H]3CC[C@]2(C)[C@H]1O,49.8%
8,CCCCCCCCCCCCCCCCCCOS(=O)(=O)O (tested in a mixture with another compound),67.5%
9,C/C(=N\NC(=S)N1CCCC1)c1nc2ncccc2[nH]1,87% (active)
10,CC(C)(C)C1=NN=C2c3ccccc3C(=O)C21 (stereo not drawn),78.7% (active)
11,O=C(O)c1ccc(N=CC2CO2)cc1 (stereo not drawn),-10%
12,CCC1(C)C(C#N)(C#N)C1(C#N)C#N,95.4% (active)
13,COc1ccc(N(C)Sc2ccccc2)cc1,69.7%
14,C/C(CCn1[nH]c(=O)ccc1=O)=N\NS(=O)(=O)c1ccc(C)cc1,-5.15%
15,CCC[n+]1ccc(/C=N\NC(N)=S)c2ccccc21,-6.7%
16,O=S1CCS(=O)C1c1ccccc1 (stereo not drawn),67.8%
17,NC(=O)c1c(Cl)nc2n1CCS2,-4.2%
18,CC(C)S(=O)(=O)ON1C(=O)c2ccc(N(C)C)cc2C1=O,73.4% (active)
19,C=Cc1cc(=O)oc2cc(OC)ccc12,93.2% (active)
20,O=[N+]([O-])c1cc(Cl)cc2c1nc(NCCO)c1ccccc12,79.9% (active)

row,SMILES,growth inhibition
1,c1ccc2nc3ccccc3nc2c1,33.1%
2,Cc1cc(O)ccc1SC#N,79.3% (active)
3,CC1=C(C(=O)NCc2ccccc2)C(c2ccccc2O)C(C(=O)NCc2ccccc2)=C(C)N1,86.4% (active)
4,Cc1occc1C(=S)Nc1ccc(Cl)c(COC(C)(C)C)c1,86.2% (active)
5,CCN(CC)CCOc1c(I)cc(I)cc1I,84.8% (active)
6,CCc1c(C(=O)OC)c(C(=O)OC)c(-c2ccccc2)n1CCn1c(CC)c(C(=O)OC)c(C(=O)OC)c1-c1ccccc1,98.5% (active)
7,O=C1/C(=C/c2ccc(Cl)cc2)CSC/C1=C\c1ccc(Cl)cc1,5.55%
8,COc1ccc(C2COc3cc(O)c(O)cc3C2)cc1OC (stereo not drawn),29.6%
9,O=C1c2ccccc2C(=O)c2c1cc(O)c(O)c2O,70.7% (active)
10,COc1cc[c]([Sn]([O][Sn]([Cl])([c]2ccc(OC)cc2)[c]2ccc(OC)cc2)[c]2ccc(OC)cc2)cc1,71.3% (active)
11,O=C(N/C(=C\c1ccc(/C=C(\NC(=O)c2ccccc2)c2nc3ccccc3s2)cc1)c1nc2ccccc2s1)c1ccccc1,85.5% (active)
12,Cn1c(=O)cc[nH]c1=O,98.8% (active)
13,CCOC(=O)C1=C(c2ccccc2)SC(c2ccccc2)N(C(C)C)C1=O (stereo not drawn),87.7% (active)
14,S=C1NC2=C(CSC/C2=C\c2cccc(Br)c2)C(c2cccc(Br)c2)N1 (stereo not drawn),93.8% (active)
15,c1ccc2[nH]c(CN(CCN(Cc3nc4ccccc4[nH]3)Cc3nc4ccccc4[nH]3)Cc3nc4ccccc4[nH]3)nc2c1,89% (active)
16,O=[N+]([O-])c1ccc(NC(=S)N/N=C(\c2ccccc2)c2ccccn2)cc1,80.8% (active)
17,O=C(NCCl)Nc1ccccc1,67.5%
18,O=Cc1[nH]c(=S)[nH]c(=O)c1CCCc1ccccc1,85% (active)
19,CCCC/C=C(/CCCCOCOCCOC)[Si](C)(C)C,11.7%
